# Data: ChEMBL document CHEMBL2218924, “A broad activity screen in support of a chemogenomic map for kinase signalling research and drug discovery” (Biochem J, 2013)
# Legend:
# [1] = molecular target: T1, Serine/threonine-protein kinase TBK1 (Homo sapiens) (UniProt Q9UHD2); conditions: at 10 µM
# T1 sequence (whole entry): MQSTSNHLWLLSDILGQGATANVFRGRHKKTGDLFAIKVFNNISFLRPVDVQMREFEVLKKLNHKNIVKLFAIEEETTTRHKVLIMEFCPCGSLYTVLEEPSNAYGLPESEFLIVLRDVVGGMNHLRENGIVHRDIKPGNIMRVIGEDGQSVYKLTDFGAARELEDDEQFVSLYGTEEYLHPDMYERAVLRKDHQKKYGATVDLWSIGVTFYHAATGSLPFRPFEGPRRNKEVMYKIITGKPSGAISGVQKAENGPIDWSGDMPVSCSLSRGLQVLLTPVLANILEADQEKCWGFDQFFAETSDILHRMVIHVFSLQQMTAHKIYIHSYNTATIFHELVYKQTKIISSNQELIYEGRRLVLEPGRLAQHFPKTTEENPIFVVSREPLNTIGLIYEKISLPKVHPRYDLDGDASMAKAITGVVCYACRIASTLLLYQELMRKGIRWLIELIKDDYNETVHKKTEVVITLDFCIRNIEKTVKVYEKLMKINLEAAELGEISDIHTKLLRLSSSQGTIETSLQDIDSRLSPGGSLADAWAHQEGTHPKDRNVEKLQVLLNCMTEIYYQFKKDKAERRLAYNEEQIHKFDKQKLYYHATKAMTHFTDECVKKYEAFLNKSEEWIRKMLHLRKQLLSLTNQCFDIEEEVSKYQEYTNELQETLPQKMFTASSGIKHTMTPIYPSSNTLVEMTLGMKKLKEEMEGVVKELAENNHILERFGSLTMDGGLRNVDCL
# [2] = molecular target: T2, Inhibitor of nuclear factor kappa-B kinase subunit beta (Homo sapiens) (UniProt O14920); conditions: at 1 µM
# T2 sequence (whole entry): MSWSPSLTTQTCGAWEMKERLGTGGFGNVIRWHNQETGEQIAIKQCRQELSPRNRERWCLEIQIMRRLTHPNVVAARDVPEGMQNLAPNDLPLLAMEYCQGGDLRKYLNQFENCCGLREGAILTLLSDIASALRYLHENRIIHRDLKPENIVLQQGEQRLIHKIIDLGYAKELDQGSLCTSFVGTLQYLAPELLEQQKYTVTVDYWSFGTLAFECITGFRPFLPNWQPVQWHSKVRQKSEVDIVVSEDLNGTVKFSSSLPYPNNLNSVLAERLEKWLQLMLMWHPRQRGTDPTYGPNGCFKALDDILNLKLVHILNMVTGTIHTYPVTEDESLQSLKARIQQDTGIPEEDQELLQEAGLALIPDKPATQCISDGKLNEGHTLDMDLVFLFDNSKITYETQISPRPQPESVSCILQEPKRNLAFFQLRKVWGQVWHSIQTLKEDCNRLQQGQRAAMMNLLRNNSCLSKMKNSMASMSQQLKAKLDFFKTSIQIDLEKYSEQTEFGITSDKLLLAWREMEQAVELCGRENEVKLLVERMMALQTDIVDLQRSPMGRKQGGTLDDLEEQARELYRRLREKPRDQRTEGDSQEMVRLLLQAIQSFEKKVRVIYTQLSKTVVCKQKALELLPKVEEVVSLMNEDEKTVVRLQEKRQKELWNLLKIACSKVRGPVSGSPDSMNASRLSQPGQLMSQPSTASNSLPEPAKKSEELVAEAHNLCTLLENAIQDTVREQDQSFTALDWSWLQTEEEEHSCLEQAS
# [3] = molecular target: T2, Inhibitor of nuclear factor kappa-B kinase subunit beta (Homo sapiens); conditions: at 10 µM
# [4] = molecular target: Interleukin-1 receptor-associated kinase 1 (Homo sapiens) (UniProt P51617); conditions: at 1 µM
# Sequence of Interleukin-1 receptor-associated kinase 1 (Homo sapiens) (P51617 whole entry, looked up): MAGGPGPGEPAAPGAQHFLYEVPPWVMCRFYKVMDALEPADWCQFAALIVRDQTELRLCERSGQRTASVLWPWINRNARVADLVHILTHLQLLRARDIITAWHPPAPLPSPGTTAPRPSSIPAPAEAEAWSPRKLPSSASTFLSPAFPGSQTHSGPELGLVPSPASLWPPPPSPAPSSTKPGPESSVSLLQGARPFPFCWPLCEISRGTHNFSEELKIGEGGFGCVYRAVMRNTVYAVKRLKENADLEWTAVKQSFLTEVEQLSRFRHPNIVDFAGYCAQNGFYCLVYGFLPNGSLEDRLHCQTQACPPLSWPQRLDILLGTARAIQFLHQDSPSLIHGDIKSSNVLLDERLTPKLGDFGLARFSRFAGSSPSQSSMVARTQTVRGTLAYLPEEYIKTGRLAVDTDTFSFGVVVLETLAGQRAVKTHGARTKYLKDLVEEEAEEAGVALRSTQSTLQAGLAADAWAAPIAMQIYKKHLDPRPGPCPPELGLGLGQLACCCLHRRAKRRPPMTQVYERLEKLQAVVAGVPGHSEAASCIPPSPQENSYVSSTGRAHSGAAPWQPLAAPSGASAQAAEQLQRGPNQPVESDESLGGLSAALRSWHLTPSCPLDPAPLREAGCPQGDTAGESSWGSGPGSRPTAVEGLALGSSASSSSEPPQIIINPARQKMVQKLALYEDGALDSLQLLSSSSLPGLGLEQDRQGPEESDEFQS
# [5] = molecular target: Insulin receptor-related protein (Homo sapiens) (UniProt P14616); conditions: at 1 µM
# Sequence of Insulin receptor-related protein (Homo sapiens) (P14616 27-742 limits assumed): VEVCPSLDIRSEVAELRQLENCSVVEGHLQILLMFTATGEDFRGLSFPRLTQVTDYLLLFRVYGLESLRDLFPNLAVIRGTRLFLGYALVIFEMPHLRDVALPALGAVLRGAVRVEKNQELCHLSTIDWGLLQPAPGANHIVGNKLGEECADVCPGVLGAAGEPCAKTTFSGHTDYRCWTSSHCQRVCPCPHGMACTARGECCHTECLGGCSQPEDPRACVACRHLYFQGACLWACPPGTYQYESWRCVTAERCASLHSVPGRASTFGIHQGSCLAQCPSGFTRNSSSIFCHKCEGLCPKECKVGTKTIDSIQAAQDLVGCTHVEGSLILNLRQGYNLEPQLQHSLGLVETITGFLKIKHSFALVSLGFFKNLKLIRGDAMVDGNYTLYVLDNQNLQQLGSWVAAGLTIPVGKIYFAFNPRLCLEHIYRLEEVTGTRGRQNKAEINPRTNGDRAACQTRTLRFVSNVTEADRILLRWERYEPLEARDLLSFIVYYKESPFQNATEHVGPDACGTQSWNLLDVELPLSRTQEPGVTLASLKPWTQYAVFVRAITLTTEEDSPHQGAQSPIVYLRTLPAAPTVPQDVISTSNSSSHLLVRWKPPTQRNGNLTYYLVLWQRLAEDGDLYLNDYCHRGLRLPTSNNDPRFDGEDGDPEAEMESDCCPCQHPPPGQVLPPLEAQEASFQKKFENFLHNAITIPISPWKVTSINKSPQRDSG
# Sequence of Insulin receptor-related protein (Homo sapiens) (P14616 747-1297 limits assumed): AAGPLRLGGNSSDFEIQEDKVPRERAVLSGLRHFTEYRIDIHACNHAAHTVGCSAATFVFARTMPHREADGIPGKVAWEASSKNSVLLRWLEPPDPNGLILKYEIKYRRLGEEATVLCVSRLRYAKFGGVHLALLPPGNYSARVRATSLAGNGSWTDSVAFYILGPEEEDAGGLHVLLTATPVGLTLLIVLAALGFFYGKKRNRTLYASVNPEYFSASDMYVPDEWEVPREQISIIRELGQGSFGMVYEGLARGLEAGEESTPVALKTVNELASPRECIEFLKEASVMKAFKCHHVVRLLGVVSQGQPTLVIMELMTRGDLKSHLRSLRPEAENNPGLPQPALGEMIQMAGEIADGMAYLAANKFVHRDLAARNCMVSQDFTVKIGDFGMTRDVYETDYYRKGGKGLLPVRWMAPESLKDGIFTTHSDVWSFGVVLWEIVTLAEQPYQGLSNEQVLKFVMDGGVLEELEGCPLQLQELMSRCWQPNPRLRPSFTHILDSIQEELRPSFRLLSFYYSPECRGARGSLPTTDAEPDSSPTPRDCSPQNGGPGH
# [6] = molecular target: Insulin receptor-related protein (Homo sapiens) (UniProt P14616); conditions: at 10 µM
# [7] = molecular target: T3, Inhibitor of nuclear factor kappa-B kinase subunit alpha (Homo sapiens) (UniProt O15111); conditions: at 1 µM
# T3 sequence (whole entry): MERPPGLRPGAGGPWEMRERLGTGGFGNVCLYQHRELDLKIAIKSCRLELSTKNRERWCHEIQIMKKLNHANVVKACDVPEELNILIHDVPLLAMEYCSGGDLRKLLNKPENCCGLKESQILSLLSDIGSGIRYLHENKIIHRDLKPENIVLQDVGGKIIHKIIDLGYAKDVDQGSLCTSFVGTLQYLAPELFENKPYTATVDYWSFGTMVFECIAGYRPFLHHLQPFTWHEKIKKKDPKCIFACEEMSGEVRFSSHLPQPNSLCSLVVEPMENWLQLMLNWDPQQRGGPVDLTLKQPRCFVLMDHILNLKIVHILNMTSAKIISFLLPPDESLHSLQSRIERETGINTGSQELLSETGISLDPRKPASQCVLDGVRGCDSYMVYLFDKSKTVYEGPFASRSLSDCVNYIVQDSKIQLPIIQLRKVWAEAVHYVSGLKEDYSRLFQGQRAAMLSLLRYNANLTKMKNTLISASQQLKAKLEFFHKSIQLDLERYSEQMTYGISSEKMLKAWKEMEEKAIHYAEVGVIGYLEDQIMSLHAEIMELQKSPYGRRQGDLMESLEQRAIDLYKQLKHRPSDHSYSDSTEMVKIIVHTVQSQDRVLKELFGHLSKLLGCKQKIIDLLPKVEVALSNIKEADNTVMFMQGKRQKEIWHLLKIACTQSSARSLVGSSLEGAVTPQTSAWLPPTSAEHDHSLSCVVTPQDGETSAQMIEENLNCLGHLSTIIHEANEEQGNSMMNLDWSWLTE
# [8] = molecular target: T3, Inhibitor of nuclear factor kappa-B kinase subunit alpha (Homo sapiens); conditions: at 10 µM
# [9] = molecular target: Interleukin-1 receptor-associated kinase 1 (Homo sapiens) (UniProt P51617); conditions: at 10 µM
# [10] = molecular target: T4, Interleukin-1 receptor-associated kinase 4 (Homo sapiens) (UniProt Q9NWZ3); conditions: at 1 µM
# T4 sequence (whole entry): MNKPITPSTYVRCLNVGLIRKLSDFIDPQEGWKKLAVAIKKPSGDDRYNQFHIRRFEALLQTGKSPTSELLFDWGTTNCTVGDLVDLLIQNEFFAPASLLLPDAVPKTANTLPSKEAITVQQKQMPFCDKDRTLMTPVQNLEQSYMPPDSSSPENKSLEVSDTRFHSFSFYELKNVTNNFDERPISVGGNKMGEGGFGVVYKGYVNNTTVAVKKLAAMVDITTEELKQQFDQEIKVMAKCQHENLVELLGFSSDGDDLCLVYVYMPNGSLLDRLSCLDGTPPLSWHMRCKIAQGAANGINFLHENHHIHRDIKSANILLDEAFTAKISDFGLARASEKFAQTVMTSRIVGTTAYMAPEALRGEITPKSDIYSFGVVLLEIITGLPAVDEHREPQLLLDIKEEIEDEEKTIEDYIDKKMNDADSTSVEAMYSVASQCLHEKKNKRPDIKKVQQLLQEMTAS
# [11] = molecular target: T4, Interleukin-1 receptor-associated kinase 4 (Homo sapiens); conditions: at 10 µM
# [12] = molecular target: Insulin receptor (Homo sapiens) (UniProt P06213); conditions: at 1 µM
# Sequence of Insulin receptor (Homo sapiens) (P06213 28-758 limits assumed): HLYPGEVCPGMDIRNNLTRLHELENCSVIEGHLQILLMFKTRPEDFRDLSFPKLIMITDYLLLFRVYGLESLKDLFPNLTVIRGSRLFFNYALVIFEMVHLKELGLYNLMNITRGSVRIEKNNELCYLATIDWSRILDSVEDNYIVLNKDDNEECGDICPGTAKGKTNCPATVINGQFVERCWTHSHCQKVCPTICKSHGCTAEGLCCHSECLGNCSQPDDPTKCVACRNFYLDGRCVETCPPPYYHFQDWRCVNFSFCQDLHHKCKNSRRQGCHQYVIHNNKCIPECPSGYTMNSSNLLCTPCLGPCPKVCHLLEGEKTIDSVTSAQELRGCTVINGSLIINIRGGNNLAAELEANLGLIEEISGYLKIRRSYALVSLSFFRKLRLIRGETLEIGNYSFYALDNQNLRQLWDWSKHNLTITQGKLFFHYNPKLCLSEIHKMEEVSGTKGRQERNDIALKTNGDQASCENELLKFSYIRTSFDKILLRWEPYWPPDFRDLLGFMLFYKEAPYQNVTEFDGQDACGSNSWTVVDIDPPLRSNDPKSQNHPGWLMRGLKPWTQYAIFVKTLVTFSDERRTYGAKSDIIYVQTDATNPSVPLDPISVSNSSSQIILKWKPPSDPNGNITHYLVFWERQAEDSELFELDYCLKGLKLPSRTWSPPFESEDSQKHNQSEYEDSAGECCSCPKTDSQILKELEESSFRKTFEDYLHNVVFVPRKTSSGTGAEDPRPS
# Sequence of Insulin receptor (Homo sapiens) (P06213 763-1382 limits assumed): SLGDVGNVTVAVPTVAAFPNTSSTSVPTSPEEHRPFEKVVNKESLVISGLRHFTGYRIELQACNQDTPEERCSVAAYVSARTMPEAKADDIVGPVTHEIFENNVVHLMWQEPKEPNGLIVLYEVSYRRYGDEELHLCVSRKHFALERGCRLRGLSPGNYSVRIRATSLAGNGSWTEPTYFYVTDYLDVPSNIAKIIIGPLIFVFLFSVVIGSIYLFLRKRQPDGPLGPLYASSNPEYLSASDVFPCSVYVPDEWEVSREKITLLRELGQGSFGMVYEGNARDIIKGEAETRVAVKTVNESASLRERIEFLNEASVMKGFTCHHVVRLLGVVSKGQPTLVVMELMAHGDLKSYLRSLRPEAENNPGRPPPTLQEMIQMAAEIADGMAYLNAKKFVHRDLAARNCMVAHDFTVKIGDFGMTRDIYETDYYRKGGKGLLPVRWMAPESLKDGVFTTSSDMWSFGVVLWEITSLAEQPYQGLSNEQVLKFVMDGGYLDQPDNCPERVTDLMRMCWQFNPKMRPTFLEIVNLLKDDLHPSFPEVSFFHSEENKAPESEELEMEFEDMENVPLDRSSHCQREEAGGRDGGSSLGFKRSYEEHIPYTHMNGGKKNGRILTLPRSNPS
# [13] = molecular target: Insulin receptor (Homo sapiens) (UniProt P06213); conditions: at 10 µM
# [14] = molecular target: Insulin receptor (Homo sapiens) (UniProt P06213); conditions: at 1 µM; remark: listed apart in the source
# [15] = molecular target: Insulin receptor (Homo sapiens) (UniProt P06213); conditions: at 10 µM; remark: listed apart in the source
# [16] = molecular target: T5, Tyrosine-protein kinase ITK/TSK (Homo sapiens) (UniProt Q08881); conditions: at 1 µM
# T5 sequence (whole entry): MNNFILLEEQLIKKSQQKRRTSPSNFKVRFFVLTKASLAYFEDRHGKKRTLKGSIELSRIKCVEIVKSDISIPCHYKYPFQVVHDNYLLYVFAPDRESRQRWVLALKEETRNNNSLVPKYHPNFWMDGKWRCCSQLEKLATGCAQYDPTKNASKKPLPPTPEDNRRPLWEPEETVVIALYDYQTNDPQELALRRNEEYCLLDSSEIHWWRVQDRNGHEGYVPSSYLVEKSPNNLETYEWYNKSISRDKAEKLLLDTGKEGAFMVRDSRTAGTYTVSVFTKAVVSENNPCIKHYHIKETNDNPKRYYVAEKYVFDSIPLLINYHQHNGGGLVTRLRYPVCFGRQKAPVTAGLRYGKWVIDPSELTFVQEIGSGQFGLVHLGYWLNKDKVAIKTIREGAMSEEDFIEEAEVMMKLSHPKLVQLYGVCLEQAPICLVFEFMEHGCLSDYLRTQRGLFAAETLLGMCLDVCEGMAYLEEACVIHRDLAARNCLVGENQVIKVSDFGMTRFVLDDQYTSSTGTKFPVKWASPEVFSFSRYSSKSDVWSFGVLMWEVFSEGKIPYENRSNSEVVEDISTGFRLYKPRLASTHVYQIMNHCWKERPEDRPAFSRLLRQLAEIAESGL
# [17] = molecular target: T6, TGF-beta receptor type-1 (Homo sapiens) (UniProt P36897); conditions: at 10 µM
# T6 sequence (whole entry): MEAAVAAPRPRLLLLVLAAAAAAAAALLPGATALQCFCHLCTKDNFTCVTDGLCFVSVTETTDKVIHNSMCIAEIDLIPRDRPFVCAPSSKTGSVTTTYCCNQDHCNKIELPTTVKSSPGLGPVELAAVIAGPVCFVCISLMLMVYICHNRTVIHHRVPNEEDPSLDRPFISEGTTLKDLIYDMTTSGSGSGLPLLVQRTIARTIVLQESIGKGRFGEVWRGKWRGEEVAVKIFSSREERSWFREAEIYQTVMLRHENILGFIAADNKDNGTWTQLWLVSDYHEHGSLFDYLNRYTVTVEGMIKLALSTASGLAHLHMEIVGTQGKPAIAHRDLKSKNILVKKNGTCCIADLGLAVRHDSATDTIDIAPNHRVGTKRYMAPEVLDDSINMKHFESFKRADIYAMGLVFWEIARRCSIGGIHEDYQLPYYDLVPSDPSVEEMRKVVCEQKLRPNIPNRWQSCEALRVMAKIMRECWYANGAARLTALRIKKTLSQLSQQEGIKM
# [18] = molecular target: Insulin-like growth factor 1 receptor (Homo sapiens) (UniProt P08069); conditions: at 10 µM
# Sequence of Insulin-like growth factor 1 receptor (Homo sapiens) (P08069 31-736 limits assumed): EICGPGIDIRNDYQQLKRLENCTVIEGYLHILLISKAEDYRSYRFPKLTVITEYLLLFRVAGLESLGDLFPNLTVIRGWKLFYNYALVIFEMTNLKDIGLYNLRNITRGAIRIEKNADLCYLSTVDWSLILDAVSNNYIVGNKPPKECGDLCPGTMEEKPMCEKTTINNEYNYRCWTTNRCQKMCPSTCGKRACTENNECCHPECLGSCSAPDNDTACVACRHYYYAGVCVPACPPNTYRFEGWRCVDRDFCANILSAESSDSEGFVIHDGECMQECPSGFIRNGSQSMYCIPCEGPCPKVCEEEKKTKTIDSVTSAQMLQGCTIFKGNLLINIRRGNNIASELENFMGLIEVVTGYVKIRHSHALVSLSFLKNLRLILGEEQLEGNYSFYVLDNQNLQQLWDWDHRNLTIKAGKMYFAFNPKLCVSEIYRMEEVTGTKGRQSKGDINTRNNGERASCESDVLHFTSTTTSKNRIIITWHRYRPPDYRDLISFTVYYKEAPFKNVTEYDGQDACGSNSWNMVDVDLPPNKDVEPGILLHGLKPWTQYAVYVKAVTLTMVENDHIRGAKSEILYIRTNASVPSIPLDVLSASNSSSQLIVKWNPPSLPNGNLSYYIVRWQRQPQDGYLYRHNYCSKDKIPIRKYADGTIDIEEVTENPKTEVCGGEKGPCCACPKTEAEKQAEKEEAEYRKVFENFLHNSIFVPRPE
# Sequence of Insulin-like growth factor 1 receptor (Homo sapiens) (P08069 741-1367 limits assumed): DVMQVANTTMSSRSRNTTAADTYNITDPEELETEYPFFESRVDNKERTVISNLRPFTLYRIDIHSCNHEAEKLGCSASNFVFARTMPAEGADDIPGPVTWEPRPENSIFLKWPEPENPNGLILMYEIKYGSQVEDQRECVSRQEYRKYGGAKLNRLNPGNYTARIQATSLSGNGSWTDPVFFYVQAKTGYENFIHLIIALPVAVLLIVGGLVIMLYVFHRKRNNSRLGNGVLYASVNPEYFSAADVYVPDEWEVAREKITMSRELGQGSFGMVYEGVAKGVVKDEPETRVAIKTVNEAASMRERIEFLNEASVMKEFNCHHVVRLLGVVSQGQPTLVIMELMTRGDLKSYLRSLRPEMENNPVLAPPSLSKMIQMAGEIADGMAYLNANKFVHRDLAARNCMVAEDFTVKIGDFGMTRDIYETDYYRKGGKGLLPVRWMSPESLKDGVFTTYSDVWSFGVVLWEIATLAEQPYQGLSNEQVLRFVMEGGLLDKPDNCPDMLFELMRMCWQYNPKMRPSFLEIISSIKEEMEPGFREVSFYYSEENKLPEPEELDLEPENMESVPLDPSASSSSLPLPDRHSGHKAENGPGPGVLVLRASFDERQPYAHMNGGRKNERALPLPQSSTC
# [19] = molecular target: T6, TGF-beta receptor type-1 (Homo sapiens); conditions: at 1 µM
smiles,measurement,setting,value
COc1cc2nccc(Oc3ccc(NC(=O)Nc4cc(C)on4)c(Cl)c3)c2cc1OC,residual activity,[1],68%
same,residual activity,[2],104%
same,residual activity,[3],102%
same,residual activity,[4],82%
same,residual activity,[5],102%
same,residual activity,[6],29%
O=C1NC(=O)C(c2cn(CCCn3ccnc3)c3ccccc23)=C1Nc1ccccc1,residual activity,[1],9%
same,residual activity,[7],112%
same,residual activity,[8],103%
same,residual activity,[4],81%
same,residual activity,[9],76%
same,residual activity,[10],45%
same,residual activity,[11],32%
same,residual activity,[5],135%
same,residual activity,[6],65%
CCOC(=O)c1c(C)[nH]c(/C=C2\C(=O)Nc3ccccc32)c1C,residual activity,[1],85%
same,residual activity,[7],96%
same,residual activity,[8],88%
same,residual activity,[12],93%
same,residual activity,[13],96%
same,residual activity,[14],84%
same,residual activity,[15],93%
same,residual activity,[4],94%
same,residual activity,[9],99%
same,residual activity,[10],97%
same,residual activity,[11],49%
same,residual activity,[5],93%
same,residual activity,[6],81%
same,residual activity,[16],79%
O=C1Cc2c([nH]c3ccc([N+](=O)[O-])cc23)-c2ccccc2N1,residual activity,[1],37%
same,residual activity,[17],65%
same,residual activity,[7],114%
same,residual activity,[8],101%
Cc1cc(C)c(/C=C2\C(=O)Nc3ccccc32)[nH]1,residual activity,[1],52%
same,residual activity,[8],73%
same,residual activity,[4],76%
same,residual activity,[9],75%
same,residual activity,[10],39%
same,residual activity,[11],13%
same,residual activity,[5],65%
same,residual activity,[6],3%
Nc1nccc(-c2c(-c3ccc(F)cc3)ncn2C2CCNCC2)n1,residual activity,[1],69%
same,residual activity,[7],120%
same,residual activity,[2],116%
same,residual activity,[5],140%
O=C1NC(=O)C(c2c[nH]c3ccccc23)=C1c1c[nH]c2ccccc12,residual activity,[1],14%
same,residual activity,[18],76%
same,residual activity,[13],62%
same,residual activity,[14],100%
same,residual activity,[10],81%
same,residual activity,[11],27%
same,residual activity,[5],120%
same,residual activity,[6],37%
same,residual activity,[16],100%
O=c1cc(N2CCOCC2)oc2c(-c3ccccc3)cccc12,residual activity,[1],55%
same,residual activity,[6],75%
N#C/C(=C\c1ccc(O)c(O)c1)C(=O)NCc1ccccc1,residual activity,[1],65%
same,residual activity,[19],81%
same,residual activity,[7],104%
same,residual activity,[8],89%
same,residual activity,[13],89%
same,residual activity,[14],100%
same,residual activity,[15],85%
same,residual activity,[9],81%
same,residual activity,[11],100%
same,residual activity,[5],88%
same,residual activity,[6],85%
same,residual activity,[16],104%
COc1ccc(-c2cnc3c(-c4ccsc4)cnn3c2)cc1,residual activity,[1],85%
same,residual activity,[7],91%
same,residual activity,[8],90%
same,residual activity,[2],100%
same,residual activity,[3],95%
same,residual activity,[12],91%
same,residual activity,[4],98%
same,residual activity,[9],84%
same,residual activity,[10],124%
same,residual activity,[11],94%
